TAR Tat displ = HIV-1 TAR-Tat binding disruption | AID 1259389 | z-score (test concentration not listed) | HIV-1 TAR RNA, Tat peptide displacement FRET; stronger effect = higher value | hit rate 0.6% among 100,000; active = z-score of 3 or more in at least 2 runs
CDC25B CDK2 inh = human CDC25B-CDK2/CyclinA binding inhibition | P30305+P24941 | HTRF CDC25B-CDK2/CyclinA binding, anti-His/anti-Flag; stronger effect = higher value | z-score (test concentration not listed) | hit rate 0.72% among 94,000; in the data active = z-score above about 3.2
Starred values were filed as active, the others as inactive; · = no result shown; ! = not active in a repeat. The list is not random: actives were taken first. Their share in the collection is about 0.93%.

SMILES | TAR Tat displ | CDC25B CDK2 inh
O=C(O)C1CCCN1c1ncc(Cl)cc1[N+](=O)[O-] (stereo unspecified) | -13 | ·
O=c1[nH]c(-c2ccc3c(c2)OCO3)no1 | 0.32 | -1.6
Cc1ccc(C)c(CNS(=O)(=O)c2ccc3c(c2)NC(=O)CCS3)c1 | 0.82 | ·
CCOc1ccc(-c2cc(C(=O)O)c3cc(Br)ccc3n2)cc1 | 1.9 | -2.4
CN(C)CCNC(=O)c1ccc(NC2=NC3CS(=O)(=O)CC3S2)cc1 (stereo unspecified) | 2.1 | ·
CC(=O)Nc1ccc(S(=O)(=O)Nc2cccc(C(=O)Nc3nccs3)c2)cc1 | · | -0.89
COC(=O)c1sccc1NC(=O)c1sc2nc3n(c(=O)c2c1C)CCCCC3 | 0.18 | ·
CC(=O)Oc1cc2c(C(=O)N3CCCC3)c(C)oc2c2ccccc12 | 0.43 | 3.9
CCOc1ccc(N2CSC3=C(C#N)C(c4ccco4)CC(=O)N3C2)cc1 (stereo unspecified) | -1.8 | 5.1*
Fc1ccc(N2COc3cc4c(cc3C2)OCO4)cc1Cl | · | 8.6*
COC(=O)c1cc(S(=O)(=O)Nc2cccc(F)c2)cn1C | 0.59 | -0.41
CCOc1ccc(S(=O)(=O)Nc2c(-n3cnnc3)n[nH]c2C)cc1 | -0.44 | -1.6
O=C(CN1C(=O)c2ccccc2Sc2ncccc21)Nc1ccc2c(c1)OCO2 | 13* | ·
CCCCn1c(=O)c2c(nc3n2CCN3c2ccc(C)cc2)n(C)c1=O | 1 | ·
COc1ccc(NS(=O)(=O)c2ccc(C(=O)N3CCCC3)s2)c(OC)c1 | 1.5 | ·
CC(O)c1nc2ccccc2[nH]1 (stereo unspecified) | · | -0.4
Cc1nc2n(CC(=O)c3ccc(Br)cc3)c3ccccc3n2n1 | · | -1.4
Cc1cc(=O)[nH]c(-c2cccs2)n1 | · | 0.45
Fc1ccccc1-c1nc(-c2ccccn2)no1 | · | -1.2
O=c1c(O)c(-c2ccc(O)c(O)c2)oc2cc(O)cc(O)c12 | 28*! | -1.9
COc1ccc(Cc2nn3c(C(C)C)nnc3s2)cc1 | -0.13 | -1.2
Cc1ccc(-c2cnnc(-n3nc(C)c4c3NC(=O)CC4c3ccc(C(=O)O)cc3)n2)cc1 (stereo unspecified) | 0.9 | -0.92
O=C1C=C(NCCc2ccccc2)CC(c2ccco2)C1 (stereo unspecified) | 24* | -0.39
O=C(Cn1cc(S(=O)(=O)c2ccc(F)cc2)c(=O)c2cc(F)ccc21)Nc1ccc(Cl)cc1 | 2 | -1.2
Cc1cccc2cc3c(nc12)N(C(=O)C1CC1)CC3 | -0.96 | -0.48
SMILES | TAR Tat displ | CDC25B CDK2 inh
O=c1ccc2cc(S(=O)(=O)N3CCN(c4cccc(Cl)c4)CC3)ccc2[nH]1 | -0.54 | ·
O=c1cccc2ccc(O)c(O)c2c1O | 25* | ·
Cc1ccc(N=C2NC(=O)/C(=C/c3ccc(O)c(Br)c3)S2)cc1Cl | · | 8.8*
Cc1cc(C)c2c(n1)nn1c(C)c(CCC(=O)NC3CCCC3)c(C)nc21 | 2.5 | -1.8
COc1cc(C2CC(c3c(O)n(C)c(=O)n(C)c3=O)=Nc3ccccc3S2)ccc1O (stereo unspecified) | 1.2 | -1.7
O=C(NCCO)c1ccc2nc3c4ccccc4c4ccccc4c3nc2c1 | · | 8.2*
Nc1ccc2nc(SCC(=O)c3ccc(Br)cc3)sc2c1 | -1.4 | -4.4
CCCCSCCCNC(=O)CN1C(=O)CCn2nc(C)cc21 | 0.38 | ·
CC(c1ccccc1)N1CSC2=C(C#N)C(c3ccc(F)cc3)CC(=O)N2C1 (stereo unspecified) | 2.8 | 3
O=C(O)CN(CC(=O)O)S(=O)(=O)c1ccccc1 | 17* | ·
CSc1nc2c(c(Nc3ccc(O)c(C(=O)O)c3)n1)CCC2 | 18* | -2.2
O=C(Nc1cccc2nsnc12)c1cccc(-n2cnnc2)n1 | 14* | ·
NC(=O)C1CCN(C(=O)CCc2nc3sc4c(c3c(=O)[nH]2)CCCCC4)CC1 | 19* | ·
N#CC1=C2SCN(c3ccccc3F)CN2C(=O)CC1c1ccc(Br)cc1 (stereo unspecified) | -0.67 | -2.4
COc1ccc(C(=O)Cn2c3ccccc3n3nc(-c4ccco4)nc23)cc1OC | 0.31 | -1.2
Cc1nnc(Oc2cccc(Cl)c2)c2ccccc12 | 2.5 | ·
O=C(Cn1cnc2nc3c(cc2c1=O)CCCC3)NCc1ccc2c(c1)OCO2 | 1.3 | ·
COc1ccc(CN2CSC3=C(C#N)C(c4ccc(F)cc4)CC(=O)N3C2)cc1 (stereo unspecified) | 0.92 | 3.6*
CSc1ccc(C2C3=C(Nc4c2c(=O)[nH]c(=O)n4C)c2ccccc2C3=O)cc1 (stereo unspecified) | 7.4* | -3
CCOc1c(Br)cc(CNc2ccc3[nH]c(=O)[nH]c3c2)cc1OC | -3.6 | 8.5*
CC(C)Nc1nc(N2CCN(CCO)CC2)nc2c1cnn2C | 1.8 | ·
COc1ccccc1OCC(=O)N(Cc1ccco1)C1CCS(=O)(=O)C1 (stereo unspecified) | 1.5 | -1.4
COc1cc2ncc(S(=O)(=O)c3ccc(C)cc3)c(N3CCCC3)c2cc1OC | -0.63 | 9.6*
Cn1c(=O)c(=O)n(C)c2cc(N3CCCCC3)c(NS(C)(=O)=O)cc21 | 0.47 | ·
O=C1c2[nH]nc(-c3ccccc3O)c2C(c2ccc(OCc3ccccc3)cc2)N1CCO (stereo unspecified) | 1.9 | -1.5
SMILES | TAR Tat displ | CDC25B CDK2 inh
O=C(c1cccs1)C(O)c1cccs1 (stereo unspecified) | -0.77 | 13*
N#CC1=C2SCN(C3CCCCC3)CN2C(=O)CC1c1ccc(Cl)cc1 (stereo unspecified) | -2.2 | 0.07
Cc1c(N2CCN(C(=O)c3n[nH]c4c3CCCC4)CC2)c(=O)n(C)c(=O)n1C | 0.54 | ·
N=C1C(c2nc3ccccc3s2)=C(O)CN1c1ccc(Br)cc1 | 1.6 | -2.4
CCN(CC)Cc1ccc(O)c2ncccc12 | 1.3 | 13*
CCC(C(=O)NC1CCCc2ccccc21)n1nc(C)c2sc3ccccc3c2c1=O (stereo unspecified) | 1.5 | -0.59
Cc1ccc(-c2c(NC3CCCCC3C)c(=O)c2=O)cc1 (stereo unspecified) | 1.7 | ·
Cc1ccc(C)n1-c1sccc1C(=O)NN | · | -1.6
CCCCN(c1ccccc1)S(=O)(=O)c1ccc2c(c1)NC(=O)C(C)S2 (stereo unspecified) | 2.1 | ·
Cc1sc2ncnc(NCc3ccccc3Cl)c2c1C | -1.1 | -4.3
Cc1ccc(S(=O)(=O)c2c(N)n(CCO)c3nc4ccccc4nc23)cc1 | · | 18*
CCCCCC(=O)Nc1c(C)n(C)n(-c2ccccc2)c1=O | -0.26 | -1.3
Cc1ccc(S(=O)(=O)Nc2c3ccccc3c(O)c3c4c(oc23)CC(C)(C)CC4=O)cc1 | · | 18*
Cn1c(=O)c2c(-c3ccccc3F)n3c(c2n(C)c1=O)C(c1ccc(O)cc1O)Nc1ccccc1-3 (stereo unspecified) | -1.6 | -1.8
COC(=O)c1cc(S(=O)(=O)N2c3ccccc3CC2C)c[nH]1 (stereo unspecified) | 22* | ·
CCC(C(=O)NCC1CCCO1)n1nc(C)n2c(cc3sccc32)c1=O (stereo unspecified) | -1 | -0.26
O=C(NC1CCCC1)c1ccc(N2CCCc3ccccc32)s1 | -0.57 | ·
COc1ccc(S(=O)(=O)Oc2ccc(C)cc2[N+](=O)[O-])cc1OC | · | -0.99
O=C(O)C1C2CC=CC2c2cc(Br)cc3c2N1CC1CC=CC31 (stereo unspecified) | 20* | 4.9*

Bioassay records as filed in PubChem.
